Measured values: PubChem BioAssay AID504607 (Sanford-Burnham Center for Chemical Genomics, 2011)
The whole screen tested about 6,200 compounds, of which about 4,800 (77%) were called active. The set was probably picked from earlier hits. Not all results are given here. Values without a mark were called inactive.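 Rule for the calls: active = mean inhibition at 8 µM reaching about 37%, which flags the compound as non-specific (limit read from the data); inactive = the rest.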

Assay: full-length luciferase signal inhibition, confirmation, counter-screen for Mdm2/MdmX interaction inhibitor project, cell-based, single concentration, SaOS-2 (AID 504607);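 note: p53-null SaOS-2 cells with luciferase driven by a doxycycline-inducible promoter; compound on cells about two nights before reading with doxycycline added after day one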
Settings: SaOS-2 full-length luciferase counterscreen, luminescence; at 8 µM; active compounds read high

Compound | inhibition
COc1cc(NS(=O)(=O)c2ccc3ccccc3c2)c2ncccc2c1 | 22.5%
CC(NC(=O)c1ccc(N2CCNCC2)c([N+](=O)[O-])c1)C12CC3CC(CC(C3)C1)C2 (configuration not stated) | 56.5% (active)
COc1ccc2[nH]c(=O)c(CN(Cc3cccnc3)S(=O)(=O)c3ccccc3F)cc2c1 | 56.2% (active)
CC(C)Cc1nc(Nc2ccc(S(=O)(=O)N3CCCC3)cc2)c2nnn(Cc3ccccc3)c2n1 | 24.1%
Cc1ccc(-c2nc3ccccc3[nH]2)cc1NC(=O)c1sc2ccccc2c1Cl | 18.5%
Cc1cc(Nc2cc(N3CCN(C)CC3)nc(Sc3ccc(NC(=O)C4CC4)cc3)n2)n[nH]1 | 41.6% (active)
CCc1ccc(-c2cc3c(=O)n(CC(=O)NCCCN4CCN(Cc5ccccc5)CC4)nc(C)n3n2)cc1 | 60.8% (active)
Cc1nnc(NC(=O)Nc2ccc(Cl)c(Cl)c2)s1 | 33.4%
O=C(CCCN1C(=O)/C(=C\c2ccco2)SC1=S)Nc1cccc2ccccc12 | 28.5%
Cc1cc(=O)oc2cc(OCC3CC(c4ccccc4Cl)=NO3)ccc12 (configuration not stated) | 117% (active)
COc1cc(NC(=O)c2cncc(-c3ccc(C#N)cc3)c2)cc(C(=O)Nc2cccc(C(F)(F)F)c2)c1 | 21.1%
CCSc1nsc(NC(=O)Nc2cccc(C(C)=O)c2)n1 | 41% (active)
CC[C@H]1CN2CCc3cc(OC)c(OC)cc3[C@@H]2C[C@@H]1C[C@H]1NCCc2cc(OC)c(OC)cc21 | 51.2% (active)
OCCNc1nc(Nc2ccc(Cl)c(Cl)c2)nc2ccccc12 | 24.3%
CCOC(=O)c1c(NC(=O)c2ccc(S(=O)(=O)N(C)CC3CCCO3)cc2)sc2c1CC(C)(C)NC2(C)C (configuration not stated) | 62.7% (active)
O=C(CSc1nc(Nc2ccccc2)nc(N2CCOCC2)n1)Nc1cc(Cl)ccc1O | 65.1% (active)
O=C(/C=C/c1ccc(Cl)c([N+](=O)[O-])c1)c1cccnc1 | 67.5% (active)
C=C(C)C(=O)O[C@H]1C/C(C)=C\C(=O)/C=C(\C)[C@H](O)[C@@H]2OC(=O)C(=C)[C@@H]21 | 51.4% (active)
CN(c1ccccc1)S(=O)(=O)c1cc(C(=O)N2CCN(c3ncccn3)CC2)ccc1Cl | 83.9% (active)

Compound | inhibition
Oc1c(Br)cccc1/C=N/Nc1c(F)c(F)c(F)c(F)c1F | 56.7% (active)
COc1cccc2sc(NNC(=O)c3nc4ccccc4s3)nc12 | 68.2% (active)
O=[N+]([O-])c1ccccc1S(=O)(=O)Nc1cccc2cccnc12 | 56.4% (active)
O=C(Nc1nc2ccc([N+](=O)[O-])cc2s1)c1ccc(S(=O)(=O)N2CCCc3ccccc32)cc1 | 20%
N#CC1=C(N)Oc2cc(O)ccc2C1C1CCCCC1 (configuration not stated) | 56.5% (active)
CC1=C/C(=N\OS(=O)(=O)c2ccccc2)C=CC1=O | 45.1% (active)
CC1CCCCC1NC(=O)/C(C#N)=C/C=C/c1ccccc1[N+](=O)[O-] (configuration not stated) | 57.2% (active)
COc1ccc(-c2ccc(Nc3ccc(S(=O)(=O)N4CCCC4)cc3)nn2)cc1OC | 77.8% (active)
COc1ccc(-c2cc(C(=O)N(C)CC(=O)Nc3ccccc3Cl)c3ccccc3n2)cc1OC | 79% (active)
COc1cc(N=Cc2c(O)[nH]c3ccccc23)cc(OC)c1OC | 47% (active)
OCCCNc1nccc(-c2cc(Nc3cccc(Cl)c3)ncn2)n1 | 53.2% (active)
CCOC(=O)Nc1ccc2c(c1)N(C(=O)CCCl)c1ccccc1[S@]2=O | 54% (active)
O=C(/C=C/c1ccc(Cl)c([N+](=O)[O-])c1)c1ccc(O)cc1 | 59.3% (active)
Cc1ccc(-c2nn(C(C)(C)C)c3ncnc(N)c23)cc1 | 30.7%
Cc1nc2ccccc2nc1N/N=C/c1ccc(O)cc1O | 46.2% (active)
CC(=O)Nc1nc(C)c(-c2csc(Nc3ccc(S(N)(=O)=O)cc3)n2)s1 | 31.7%
Cn1cc([N+](=O)[O-])c(C(=O)Nc2cnn(Cc3ccc(F)cc3)c2)n1 | 74.9% (active)
CC[C@]1(C(=O)OC)[C@H]2C(=O)N(Cc3ccccc3)C(=O)[C@H]2[C@H]2CN=C(SCc3ccc(Cl)cc3)N21 | 52.2% (active)
